# According to ChEMBL document CHEMBL4513216, “Probing the Open Global Health Chemical Diversity Library for Multistage-Active Starting Points for Next-Generation Antimalarials” (ACS Infect Dis, 2020):
# In all, about 69,000 compounds went through this assay and about 8,600 (12%) showed an effect of 50% or more. The full list was thinned out, with strong results kept by preference.
# System: Plasmodium berghei
# Assay: Screen against P. berghei liver stage (PbLuc), transformed with Luciferase, at 10uM
# Type: functional, HepG2
# Conditions: tested at 10 uM
row,Structure (SMILES),INHIBITION [%]
1,O=C(C1CCCOC1)N1CCCc2ccccc21 (stereo not drawn),-21
2,Cc1ccc(N2CCc3ncnc(C4CC4)c3CC2)nn1,58.4
3,Cc1cc(C)n(CC2CCCCN2C(=O)c2ccsc2)n1 (stereo not drawn),-3.2
4,CC(c1ccccc1)N(C)C(=O)CN1CCCc2cccc(F)c21 (stereo not drawn),51.1
5,COCC(=O)N1CCCC1c1cc(N2CCN(C(C)=O)CC2)cc(C)n1 (stereo not drawn),18.9
6,c1ccc(-c2cnc(CN(Cc3cccnc3)CC3CCCO3)o2)cc1 (stereo not drawn),-5.26
7,CCC(C)C(=O)NCCCn1nc(C)cc1C (stereo not drawn),-2.48
8,CC(C)(C)NC(=O)CN1CCCC(c2ccc(C(=O)O)cc2)C1 (stereo not drawn),26.9
9,O=C(c1ccc2[nH]ccc2c1)N1CC[C@@H]2CN(CC3CC3)CCO[C@@H]2C1,60.2
10,COc1ccc(C(=O)N(C)Cc2cccc(C#N)c2)c(OC)c1OC,50.1
11,Cc1ccc(NS(=O)(=O)C=c2[nH]c(=O)n3cccc3c2=O)cc1,-53.7
12,Cc1nc(C(C)NC(=O)c2cn(CCC3CCCCC3)nn2)n[nH]1 (stereo not drawn),5.75
13,O=C(N1CCOCC1)[C@@]12CCO[C@@H]1CCN(Cc1ccncc1)C2,83.2
14,O=S(=O)(Cc1ccccc1)NCc1ccco1,11.5
15,Cc1cc2c(=O)n3c(nc2s1)CCN(Cc1cnn(C)c1C)CC3,24.5
16,CC(C)N1CCC2(CC1)C(=O)N(CCN(C)C)c1ccccc12,49.4
17,CNC(=O)c1cnc(C=Cc2ccc(O)c(OC)c2)s1,-84.4
18,COc1ccc(-c2ccc(C(=O)N3CCOCC3CC(N)=O)o2)cc1 (stereo not drawn),-71.5
19,COCCC(=O)N1CCC2(CCN(Cc3cccc(F)c3)CC2)CC1,45.1
20,Cc1c(Br)cnn1C(C)C(=O)Nc1nncs1 (stereo not drawn),39.9
21,CCN(CC)C(CNC(=O)c1ccnc(N(C)C)c1)c1ccsc1 (stereo not drawn),13.3
22,CC(Cc1ccco1)NC(=O)CCn1cccn1 (stereo not drawn),38.6

row,Structure (SMILES),INHIBITION [%]
1,O=C(Cc1cccc(O)c1)N1CCCC(OCc2cccnc2)C1 (stereo not drawn),36.2
2,COc1c(CNC2CCc3cc(Cl)ccc32)c(C)nn1C (stereo not drawn),59
3,CN(Cc1ccc2c(c1)OCO2)C(=O)c1ccc(=O)n(C)c1,42.7
4,CCN(CC)S(=O)(=O)c1cnccc1N1CCN(C(C)C)CC1,-26.8
5,COC(=O)CC(C)(C)CC(=O)N1CCC(C(F)(F)F)CC1,24.6
6,O=C1CC2(CCCC2)CN1CCOc1ccc(F)cc1,-144
7,CC1(C)CC(N(Cc2ccncc2)Cc2cccnc2)CC(C)(C)N1,50.1
8,CNC(=O)C1=NOC2(CCN(Cc3nccs3)C2)C1 (stereo not drawn),54.4
9,CC/C=C(/C)C(=O)NS(=O)(=O)c1ccc(C#N)cc1C(F)(F)F,-7.53
10,CCN(C(=O)c1ccc2nnc(C3CCN(C)C3)n2c1)C(C)C (stereo not drawn),27.6
11,Cn1cc(C2CC(=O)NC23CCN(C(=O)c2cccnc2)CC3)cn1 (stereo not drawn),33.4
12,COc1cc(C2(C(=O)NC3CCC4(CC3)OCCO4)CC2)ccc1C,10.3
13,Cn1cnnc1C1CCCN(Cc2nc(Cc3ccccc3)no2)C1 (stereo not drawn),3.13
14,COc1ccc(C(=O)Nc2ccc3c(c2)C(=O)NC3)cc1Br,-64.3
15,CN1CCC(NC(=O)Nc2cnn(-c3ccccc3Cl)c2)CC1,-10.1
16,CN(C)[C@@H]1CO[C@H](CNC(=O)c2cccs2)[C@H]1O,44.1
17,CCN(Cc1cccc2c1OCO2)C(=O)NCc1ccccn1,-27.8
18,CC(C)CCN(C)C(=O)c1nc(S(C)(=O)=O)n2ccccc12,46.5
19,Cc1nc(C)n(CC2CCCCN2c2ncnc3ccsc23)n1 (stereo not drawn),27.8
20,O=C(Cn1nc(-c2ccc(F)cc2)oc1=O)NCC1CCCO1 (stereo not drawn),-36.1
21,O=C(Cn1nc(-c2ccc(F)cc2)oc1=O)NCCc1ccccc1,27.6
22,Cc1noc(C2CCCN(C(=O)c3cncc(Br)c3)C2)n1 (stereo not drawn),-27.8

row,Structure (SMILES),INHIBITION [%]
1,CNc1nc(C2CCCN(C(=O)C(C)(C)OC)C2)nc2c1CN(C)CC2 (stereo not drawn),-12.9
2,CC(C)NC(=O)c1nnn(-c2ccccc2)c1C1CC1,-65.5
3,Cc1ccnn1CCC(=O)N1C[C@@H](O)[C@H](Oc2cccc(F)c2)C1,9.93
4,Cc1ccc(CN2CC[C@H]3CO[C@H](CN4CCN(C)CC4)[C@H]3C2)o1,45.7
5,CNC(=O)[C@H]1C[C@@H]2CN(C(=O)c3ccncc3)C[C@@H]2N1S(C)(=O)=O,20.4
6,Cc1cnn(CCNCC(=O)NCC2(c3ccccc3)CC2)c1,17.5
7,c1cnnc(N2CCCC(NCc3nc(-c4cccs4)no3)C2)c1 (stereo not drawn),60.3
8,Cn1ccc(-c2cc(C(=O)N3CCC(C(N)=O)CC3)c3ccccn23)n1,-23.1
9,Cc1cccnc1NC(=O)c1ccc(F)c(S(=O)(=O)N2CCC2)c1,13.3
10,O=C(NC[C@H]1OC[C@@H](NC2CCC(F)(F)CC2)[C@@H]1O)c1ccccc1,59.3
11,O=C(c1cccc2c1OCO2)N1CCCC(n2cccn2)C1 (stereo not drawn),28.5
12,Cc1nc(CCN2CCC(Oc3ccccc3F)CC2)c(C)s1,82.4
13,O=C(NCc1cnn2ccccc12)NC1CCCC1,-16.4
14,O=C1NC2(CCNCC2)CC1c1ccncc1 (stereo not drawn),33.4
15,O=C(c1ccc(=O)[nH]c1)N1C[C@H]2CC[C@@H](C1)N(Cc1ccccc1)C2,-70.7
16,Cc1nn(C2CCS(=O)(=O)C2)c(C)c1CC(=O)NCc1ccccc1Cl (stereo not drawn),-8.9
17,N#Cc1ccnc(SCC2CN=C(N3CCOCC3)S2)c1 (stereo not drawn),52.6
18,COCCN1C[C@@H]2CN(Cc3ccc(F)cc3)C[C@@H]2C1=O,0.112
19,COc1cccc(CCC2CCCN(Cc3ncc[nH]3)C2)c1 (stereo not drawn),65.7
20,CCCN1CCC2(C1)c1ccccc1S(=O)(=O)N2Cc1ccc(F)cc1 (stereo not drawn),23.3
21,CC[C@@H]1N(Cc2ccco2)CCC[C@]12CCC(=O)N2C,6.27
22,CN1C(=O)CC(c2ccncc2)C12CCN(c1ncccn1)CC2 (stereo not drawn),29.4

row,Structure (SMILES),INHIBITION [%]
1,Cc1cccc(C(=O)NC2CCN(c3cnn(C)c3)C2=O)c1C (stereo not drawn),30.5
2,Cc1nc(C(C)C)sc1C(=O)N1CCN(C2CCSCC2)CC1,-21.3
3,CSc1ncccc1C(=O)N1CCCC1c1ccc(C(=O)N(C)C)s1 (stereo not drawn),65.2
4,CC(=O)N1CCO[C@@H]2CN(S(=O)(=O)c3ccc(F)cc3)CC[C@@H]2C1,45.4
5,Cc1nc(CN(C)C(=O)c2ccc(Cn3cnnn3)cc2)cs1,16.5
6,Cn1cc(N2CC3(CCN(CC4CCC4)CC3)OCC2=O)cn1,42.5
7,NCCO[C@H]1C[C@@H](O)C12CCN(C1Cc3ccccc3C1)CC2,43
8,Cc1ccc(CN2CC[C@H]3CO[C@H](CN4CCCC4)[C@H]3C2)o1,7.7
9,CC(C)c1noc(CN2CCCC2c2noc(C(C)C)n2)n1 (stereo not drawn),29.2
10,Cn1cc(CN2C[C@@H]3COC[C@H](C(=O)Nc4cccnc4)[C@@H]3C2)cn1,0.542
11,Cn1cc(CN2CC[C@H]3O[C@@H](C(=O)NC4CC4)CC[C@H]32)cn1,62.4
12,CN(C)C(=O)N1CCC2(CC1)CCN(Cc1ccccn1)C2=O,20.5
13,COCCC(=O)N1CCC2(CCCN2Cc2cccc(Cl)c2)C1 (stereo not drawn),47.9
14,COc1cccc2c1OCC(CNC(=O)CSc1ccccn1)C2 (stereo not drawn),-52.3
15,CC1CC2(CCN(C(=O)c3c[nH]cn3)CC2)c2ccccc21 (stereo not drawn),5.68
16,CCc1noc(C)c1C(=O)NCC(c1ccc(C)cc1)N(C)C (stereo not drawn),-25.4
17,Cc1nc(N2CCN(C(=O)c3ccncc3)CC2)c2c(n1)c(C)nn2C,33.3
18,Cc1ccc(S(=O)(=O)NC(=O)C2(c3ccc(F)cc3)CCC2)c(C)c1,20
19,Cc1ncsc1C(=O)Nc1cccc(OCC(F)F)n1,17.4
20,Cc1nn(C)c2nc(N3CCCC3c3nccs3)sc12 (stereo not drawn),49.9
21,CN1CCN(CC2CC2)C(=O)c2cnc(N3CCCCC3)nc21,7.64
22,CCc1cc(NCc2ccc(-n3cncn3)c(C)c2)n(C)n1,79.5

row,Structure (SMILES),INHIBITION [%]
1,Cc1c(C2CC(=O)Nc3c2cnn3C(C)C)cnn1C (stereo not drawn),24.7
2,CS(=O)(=O)N1CCCCC12CCN(c1nncs1)CC2,55.5
3,Cn1cc(CN2C[C@@H]3COC[C@]3(COCC3CC3)C2)cn1,33.1
4,Cc1noc(C)c1CNCC1Cn2nncc2CO1 (stereo not drawn),40.3
5,COC1CCN(S(=O)(=O)N2CCCC2c2ccco2)CC1 (stereo not drawn),49
6,Cc1ccsc1CNC(=O)c1ccc(N2CCNC2=O)cc1,25.2
7,CCc1nc(CN2CC(C(=O)OC)O[C@H](C)C2)cs1 (stereo partly drawn),30.3
8,Cc1cc(N2CCC(NC(C)Cc3ccsc3)CC2)nc(N)n1 (stereo not drawn),64.9
9,O=C(Nc1nccs1)C1CCN(Cc2cccc3c2OCCO3)CC1,37.6
10,CC1CN(CC(=O)NCc2ccccc2)CCN1Cc1nccn1C (stereo not drawn),22.93
11,CSCc1cccc(S(=O)(=O)NCCCN2CCOCC2)c1,18.5
12,Cc1cnn(CC2CN(c3ncnc4ccccc34)CCO2)c1 (stereo not drawn),64.4
13,Clc1ccc2oc(C3CCN(Cc4cccnc4)CC3)nc2c1,73.4
14,CC(C)c1nc2cc(NC(=O)c3n[nH]c4c3CCC4)ccc2n1C,62.2
15,CSc1ccccc1C(=O)NCCCN1CCc2ccccc2C1,5.03
16,Fc1cccc(-c2c[nH]c([C@@H]3COCCN3C3CCOCC3)n2)c1,-24.1
17,CN([C@@H]1CCC[C@@H](n2ccnc2)[C@@H]1O)S(=O)(=O)c1cn(C)cn1,13.7
18,CC(NCCn1cccn1)c1cc(F)ccc1F (stereo not drawn),53.8
19,COc1c(CNCC(O)c2ccc(C)cc2)c(C(C)C)nn1C (stereo not drawn),-6.14
20,CC(C)NC(=O)C1CCC2(CCN(Cc3cnn(C)c3)CC2)C1 (stereo not drawn),-13.7
